The whole screen tested about 220,000 compounds, of which about 300 (0.14%) were called active. This is one part of a sample in which actives are shown more often than they occur.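 The calls were made as follows: active = inhibition of at least 40%; inactive = inhibition below 40%.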
biological target: Coagulation factor XI (Homo sapiens) (UniProt P03951); assay: factor XIa enzyme inhibition, large library – biochemical, 1536-well, primary screen (AID 798); conditions: purified FXIa, Boc-Glu-Ala-Arg-AMC fluorogenic substrate; at 5 µM; stronger effect = higher value;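 also: fluorescence of freed AMC excited at 355 nm; 0% = enzyme without compound and 100% = no enzyme blank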
Sequence (P03951 19-387 limits assumed): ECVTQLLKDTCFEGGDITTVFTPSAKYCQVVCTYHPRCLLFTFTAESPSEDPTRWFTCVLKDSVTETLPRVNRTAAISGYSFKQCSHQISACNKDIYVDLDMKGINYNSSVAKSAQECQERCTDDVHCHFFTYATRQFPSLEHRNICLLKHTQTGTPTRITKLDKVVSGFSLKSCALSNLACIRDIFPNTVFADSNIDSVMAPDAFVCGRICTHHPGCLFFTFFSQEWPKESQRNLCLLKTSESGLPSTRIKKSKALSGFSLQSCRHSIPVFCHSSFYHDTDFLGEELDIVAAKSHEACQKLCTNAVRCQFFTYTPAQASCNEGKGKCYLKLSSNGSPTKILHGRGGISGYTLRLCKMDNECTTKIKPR
Sequence (P03951 388-625 limits assumed): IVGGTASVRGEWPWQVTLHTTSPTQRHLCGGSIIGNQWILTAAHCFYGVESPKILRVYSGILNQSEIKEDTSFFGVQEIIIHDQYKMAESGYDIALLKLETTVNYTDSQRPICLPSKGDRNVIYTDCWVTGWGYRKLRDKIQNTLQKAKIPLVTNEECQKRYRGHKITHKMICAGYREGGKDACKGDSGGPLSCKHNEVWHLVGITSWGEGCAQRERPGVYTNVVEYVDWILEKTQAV

inhibition, inactive:
COc1cccc(/C=C/C(=O)Nc2ccc3c(c2)OCCO3)c1 -8.27%
Oc1ccc2ccccc2c1N=Nc1nccs1 1.08%
C/C(Cc1ccccc1)=N\NC(=O)CNC(=O)c1ccc2c(c1)OCCO2 -2.1%
CC(NC(=S)Nc1ccccc1)C1COc2ccccc2O1 (stereo unspecified) 3.5%
CCC(C(=O)Nc1ccc2c(c1)OCCO2)c1ccccc1 (stereo unspecified) -1.53%
CCOc1ccc(Oc2nc(C)cc(OC)n2)nn1 4.79%
COc1ccc(C(=O)N/N=c2\oc3ccccc3cc2C(N)=O)cc1 8.97%
Cc1cccc(Cn2cnc3c(N)c(C)c(C)cc32)c1 -1.66%
COc1ccc(CN(C(=O)c2cccs2)c2nccs2)cc1OC 0.51%
O=S(=O)(Nc1ccc2cn[nH]c2c1)c1ccccc1 -7.54%
O=C(Cc1ccccc1)Nc1c(C(=O)N2CCCCCC2)cnn1-c1ccccc1 -2.02%
Cc1noc(C)c1S(=O)(=O)N1CCCC(C(=O)Nc2nccs2)C1 (stereo unspecified) 1.07%
COC(=O)CCCC1=CC2=CC(=O)C(C)(OC(=O)c3cccs3)C(=O)C2=CN1CC1CC1 (stereo unspecified) 0.2%
CCOC(=O)COc1cc(OCC(=O)OCC)c2c(=O)cc(-c3ccccc3)oc2c1 -3.59%
CCOC(=O)CN(C)S(=O)(=O)c1ccc(-c2cc(C(=O)OC)sc2C(F)(F)F)cc1 32.6%
O=C(Nc1cccc(CCc2ccccn2)c1)c1ccc(Cl)cc1 14.3%
O=c1[nH]c(SCc2cccc(F)c2)nc2ccccc12 -1.03%
CCOC(=O)c1ccccc1NC(=S)N1CCC(C(N)=O)CC1 -1.65%
COC(=O)c1cc(C(=O)OCC(=O)Nc2cc(C)on2)cc([N+](=O)[O-])c1 -14.4%
C#CCNc1ccc(C(=O)OCC)cc1 0.47%
COC(=O)c1ccc(/C=N\n2c(C)nnc2C)cc1 -10.4%
COc1ccc(C(=O)NNC(=O)c2cc(C)[nH]n2)cc1 1.62%
CCc1ccc(S(=O)(=O)Nc2ccc(C)c(NS(C)(=O)=O)c2)cc1 1.46%
COc1ccc(CCNC(=O)CSc2nc(-c3ccc(OC)c(OC)c3)ccc2C#N)cc1 -0.12%
Cc1ccc(NC(=O)C2CCCN(S(=O)(=O)c3c(C)noc3C)C2)c(C)c1 (stereo unspecified) -3.38%
O=C(NCc1cccnc1)Nc1cccc(NC(=O)NCc2cccnc2)c1F -0.25%
CCOCCn1c(-c2ccccc2)nc2ccccc21 0.72%
O=C(CCS(=O)(=O)Cc1ccccc1)Nc1ccc2c(c1)OCCO2 -6.9%
Cc1ccc(OC(=O)CCC(=O)Nc2ccc(Br)cc2)cc1 -1.21%
CCOC(=O)N1CCN(Cc2nc3ccc([N+](=O)[O-])cc3c(=O)n2-c2cccc(OC)c2)CC1 -1.56%
CCOC(=O)c1nn(-c2ccccc2F)c2nc(Nc3ccccc3)cc(=O)n12 -3.73%
Cc1cnc(NC(=O)Cn2cnc3c2c(=O)n(C)c(=O)n3C)s1 -1.78%
Cc1cc(C(=O)CSc2nc(N)cc(=O)[nH]2)c(C)n1Cc1ccco1 -4.8%
NC(=O)C1CCN(C(=O)COc2cccc3cccnc23)CC1 0.03%
O=C(Nc1ccc(Cl)cc1)Nc1ccc(Oc2cccnc2)nc1 -6.3%
O=C(C1CCN(C2CCN(Cc3cccc4c3OCO4)CC2)CC1)N1CCOCC1 -4.01%
CC(C)OP(=O)(OC(C)C)C(Nc1ccccc1)c1cccc([N+](=O)[O-])c1 (stereo unspecified) 2.9%
CC(C)C(NC(=O)C1CCC(C(C)(C)C)CC1)C(=O)NCCCN1CCCCC1 (stereo unspecified) -3.84%
CCOC(=O)CNc1nc(Cl)nc(Nc2ccccc2)n1 -1.06%
COCCN(CCOC)c1nc(N)c2c(N)nc3c(c2c1C#N)CC(=O)N3Cc1ccc(Cl)cc1 -10.3%
COc1cccc(-n2nc(C(=O)N3CCN(Cc4ccccc4)CC3)c3ccccc3c2=O)c1 -0.09%
O=C(CNCCC1=CCCCC1)Nc1ccccc1N1CCCCCC1 -2.46%
CCOc1cc(CN2CCN(C(=O)CC(C)C)CC2)ccc1OC -13.4%
FC(F)(F)c1cccc(-c2nc(COc3ccc(Cl)cc3Cl)no2)c1 2.41%
COCCNC(=S)N1CCC(NC(=O)C23CC4CC(CC(C4)C2)C3)CC1 -6.69%
O=C(Cn1cc(C(F)(F)F)ccc1=O)N/N=C/c1ccc(Cl)cc1Cl 6.17%
CN(C)C(=S)Nc1ccc(Br)cc1Cl 1.74%
O=C(CSc1nnnn1-c1ccc(O)cc1)N1N=C(c2ccc3ccccc3c2)CC1c1ccccc1 (stereo unspecified) 8.65%
CCc1nc(C)cn1S(=O)(=O)c1cc([N+](=O)[O-])ccc1Cl -5.64%
Cc1cccc2cc(CN(C(=O)c3cccs3)c3ccccc3)c(=O)[nH]c12 -1.12%
COc1ccc(OC)c(C(=O)c2ccc(C(=O)N3CCN(Cc4csc(C)n4)CC3)cc2)c1 1.41%
O=S(=O)(NC(=S)Nc1ccccc1)c1ccc(F)cc1 4.03%
CCOC(=O)c1ccc(NC(=O)Cn2cnc3cc(C)c(C)cc32)cc1 -1.09%
NC(=O)Cn1nc([N+](=O)[O-])nc1Oc1ccc(Br)cc1 0.41%
Cc1noc(C)c1COC(=O)COc1ccc(-c2ccccc2)cc1 9.94%
COc1cc2[nH]c(=O)n(Cc3ccc(C(=O)NC4CCN(Cc5ccccc5)CC4)cc3)c(=O)c2cc1OC -5.4%
CCOC(=O)CSC1=N/C(=C/c2ccc(-n3cncn3)cc2)C(=O)N1C(C)=O 3.79%
Cc1ccccc1C(=O)Nc1ccc(N2CCCCCC2)cc1 -3.76%
CC(C)c1nc(SCC(=O)NC(=O)NC(C)(C)C)n[nH]1 1.78%
CN(CC(=O)Nc1ccc(F)cc1)CC(=O)Nc1ccc(Cl)c(S(=O)(=O)N2CCOCC2)c1 0.07%
Cc1cccc(NC(=O)c2ccc3ccccc3n2)n1 0.23%
COCCN(C(=S)Nc1cccc(Cl)c1C)C(C)c1ccco1 (stereo unspecified) -2.82%
C=CCNC(=O)c1ccc2c3n(nc2c1)-c1ccc(C)cc1CO3 0.43%
CCOc1ccc(Br)cc1S(=O)(=O)N1CCC(C(=O)O)CC1 -8.82%
O=C(COC(=O)C12CC3CC(CC(O)(C3)C1)C2)NC12CC3CC(CC(C3)C1)C2 -0.93%
CN1CCCN(C(=O)C2CCCCC2)CC1 -3.43%
COc1nc(NC2CCCCC2)nc(N2CCCCCC2)n1 5.12%
O=C(COc1ccccc1[N+](=O)[O-])N/N=C/c1ccc[nH]1 2.13%
Cc1ccc(C2CCN(C(=S)Nc3cccc(Cl)c3)C2)cc1 (stereo unspecified) -2.9%
CC12CN3CCN(CC(C3)/C1=N\NC(=O)c1ccccc1N)C2 -0.67%
Cc1ccccc1Cn1c2ccccc2c2cnn(CC(=O)NCc3ccco3)c(=O)c21 -0.28%
Cc1cc(-c2csc(N)n2)c(C)n1-c1ccccc1 2.06%
CCOc1ccc(S(=O)(=O)Nc2nccs2)cc1 0.82%
CCOc1ccc(/C=C2\SC(=S)N(NC(=O)c3ccncc3)C2=O)cc1OC 6.9%
COc1ccc(OCC(=O)N2CCN(C(=O)c3cccs3)CC2)cc1 -3.87%
Cc1nc(N)sc1N=Nc1c(C)n(C)n(-c2ccccc2)c1=O 1.75%
COC(=O)c1c(NC(=O)CCCC(=O)O)sc2c1CCCCC2 -0.58%
O=C(NCc1ccccc1Cl)NC(=O)c1csc([N+](=O)[O-])c1 -0.45%
Nc1c(C(=O)O)cnn1-c1ccccc1 15.5%
O=C(Nc1ccc(F)c([N+](=O)[O-])c1)C1CC(=O)N(Cc2ccccc2)C1 (stereo unspecified) -2.12%
O=c1[nH]c(CN2CCOCC2)nc2scc(-c3ccccc3)c12 -11.5%
CC1=C(C(=O)N(C)C)C(c2ccccc2OC(F)F)NC(=O)N1 (stereo unspecified) 0.62%
C/C(Cc1ccccc1)=N\NC(=O)CNC(=O)c1cccc(Br)c1 9.13%
Cc1c(C(=O)NC(=S)NCc2cccnc2)oc2ccccc12 -1.74%
COc1ccccc1OCC(=O)OCn1c(SC)nnc(C)c1=O 5.82%
Cc1ccc(NN=C2C(=O)OC(C)(C)OC2=O)c(C)c1 -3.38%
CN(c1ccccn1)c1ncnc2[nH]ncc12 -2.65%
Cc1nc(N2CCOCC2)sc1C(=O)NN -11.6%

inhibition, active:
Cc1cccc(NC(=O)c2cc(N3C(=O)CCC3=O)ccc2Cl)n1 45.3%
CCOc1cc(CO)ccc1OCC(=O)N1CCCCC1 40.9%
COc1ccc(CN(Cc2ccc(OC)cc2)C(=O)c2cccs2)cc1 54.2%
